Structures are written as SMILES. About 4,300 (8.3%) of roughly 52,000 compounds were called active. What follows is part of a selection rich in actives, with near analogues and random picks from the rest. Values without a mark were called inactive. Cut-off read from the data, not from the text of the source: active = survival mostly below about 52% (no sharp cut-off); inactive = mostly above about 56%.

In the test the test system is DeltatarO mutant. As to the kind of experiment: growth inhibition of S. aureus wild type versus tarO mutant, primary screen, teichoic acid synthesis inhibitors, RN4220, OD600 (AID 463173). The note with it: OD600, 18 h, stronger effect = lower value, screened at 18.75 µg/mL (by protocol).
As to `CCOCCCNC(=O)c1ccc(NC(=O)N2CCCCc3ccccc32)cc1`, the survival is 89%.

For the compound `O=C(Nc1ccccn1)NC12CC3CC(CC(C3)C1)C2`, the survival was 106%.

For the compound `Cc1ccc(NC(=O)CN(CCc2ccccc2)S(=O)(=O)c2ccccc2)c(C)c1`, the survival is 38% (active).

As for `COC(=O)c1cnc(N2CCN(c3ccccc3F)CC2)c2ccccc12`, the survival was 86%.

In the case of `COc1ccc(-c2c(C)nn3c(C(F)(F)F)cc(-c4ccccc4)nc23)cc1`, the survival was 62%.

Consider `CCSc1nnc2c(n1)OC(c1ccc(OC)cc1OC)N(C(C)=O)c1ccccc1-2` (stereo not given), for which the survival was 58% (active).

With `CC1(C)CC(=O)C=C(NCC2CCNCC2)C1`, the survival was 95%.

Take `CC(C)c1ccc(CNC(=O)c2ccc(N3CCCC3)c(NC(=O)NCc3ccccc3)c2)cc1`: the survival is 73%.

Take `COc1ccc(CNC(=O)c2ccc(NC(=O)N3CCSc4ncccc43)cc2)c(OC)c1`: the survival was 81%.

For `N#C/C(=C(/O)CN1C(=O)c2ccccc2C1=O)c1nc2ccccc2[nH]1`, the survival was 76%.

Take `Cc1ccc(-c2nc3ccccc3[nH]2)cc1NC(=O)C(C)C`: the survival was 70%.

As for `O=C(Nc1nnc(S(=O)(=O)N2CCCc3ccccc32)s1)c1ccccc1Cl`, the survival was 28% (active).

As to `Cc1oc(-c2ccccc2Cl)nc1CS(=O)(=O)CC(=O)NC(C)c1ccccc1` (stereo not given), the survival was 63%.

With `Cc1c(C(=O)NCCN(C)C)sc2nc3n(c(=O)c12)CCC3`, the survival is 87%.

With `COc1ccc(-c2nc3ccccc3o2)cc1NC(=O)c1cc(Br)ccc1OC`, the survival was 40% (active).

As for `CCS/C(=C(\C#N)C(N)=O)c1ccc(-c2ccccc2)[nH]1`, the survival was 59%.

Turning to `CCCc1nc2ccccc2n1CC(O)COc1ccc(C(=O)OC)cc1` (stereo not given), the survival was 64%.

Turning to `COc1cccc(CNC(=O)Cn2c(=O)cc(C(F)(F)F)c3c(C)nn(C)c32)c1OC`, the survival was 90%.

As for `CCOc1ccc(CNC(=O)C2Cc3ccccc3N2C(=O)CC)cc1OC` (stereo not given), the survival is 78%.

`NC(=O)c1cc(S(=O)(=O)NCC2CCC(C(=O)Nc3cccc(Cl)c3)CC2)cs1` (stereo not given): the survival was 76%.

For `COC(=O)c1ccc(Cn2nnc3c(=O)[nH]c(C4CCCN(S(=O)(=O)c5ccccc5Cl)C4)nc32)cc1` (stereo not given), the survival is 68%.

In the case of `Cc1nc(C)c(-c2ccc(SCC(=O)Nc3ccc(C)c(F)c3)nn2)s1`, the survival was 93%.

Regarding `CCN(CC)S(=O)(=O)c1ccc2c(c1)N(CC(=O)N1CCN(c3cccc(C(F)(F)F)c3)CC1)C(=O)CO2`, the survival is 68%.

Regarding `Cc1ccc(CNC(=O)Cn2c3ncccc3c(=O)n2-c2ccc(C)cc2)cc1`, the survival was 116%.

`COc1ccc(Cc2nc3ccccc3n2Cc2ccccc2F)cc1`: the survival was 18% (active).

For the compound `Cc1ccc(/C=C/C(=O)N2CCC(c3nc4ccccc4o3)CC2)cc1`, the survival is 87%.

Consider `Cc1cc(NC(=O)c2cccs2)cc(-c2nc3cc(Cl)ccc3o2)c1O`, for which the survival is 79%.

Turning to `O=C(NCc1noc2ccccc12)N1CCN(c2ccccc2)CC1`, the survival is 44%.

Regarding `CCS(=O)(=O)Nc1ccc(-c2cn3ccsc3n2)cc1`, the survival is 17% (active).

Consider `CC(=O)Oc1ccc(Nc2nc3nonc3nc2Nc2ccccc2)cc1`, for which the survival was 83%.

`COc1ccc(OCC2CNC(=O)O2)cc1` (stereo not given): the survival was 61%.

Consider `CCCCN(CC)CCNC(=O)c1nn(C)c2c1CS(=O)(=O)c1ccccc1-2`, for which the survival is 56%.

With `CC(C)(C)OC(=O)N1CCC(c2c(C(=O)NCCN3CCOCC3)cnn2-c2ccc(F)cc2)CC1`, the survival is 73%.

In the case of `CC(C)S(=O)(=O)c1oc(-c2ccc(F)cc2)nc1S(=O)(=O)c1ccccc1`, the survival was 33% (active).

In the case of `CCc1ccc(OCCCn2c(-c3ccc(Cl)cc3)nc3ccccc3c2=O)cc1`, the survival was 44% (active).

For `CCOCCc1nn2c(=O)cc(COC(=O)C(CC)c3ccccc3)nc2s1` (stereo not given), the survival was 55%.

Consider `Nc1c(C(=O)Nc2ccc(C(F)(F)F)cc2)sc2nc(-c3cccs3)ccc12`, for which the survival is 70%.

For the compound `Cc1ccccc1C(=O)Nc1cccc(C(=O)OCc2cc(=O)n3c4c(sc3n2)CCCC4)c1`, the survival is 46% (active).

Consider `Cc1ccc(C(C)C)c(OCC(=O)N2CCC(c3nc4ccccc4o3)CC2)c1`, for which the survival was 80%.

As for `C=CCn1c(=O)/c(=C2/Sc3ccccc3N2CC)s/c1=C1/C(=O)NN=C1C`, the survival is 89%.

Regarding `CC1=CC(C)C(/C=N/N=C(N)N)C(C)C1` (stereo not given), the survival is 71%.

For `Cc1ccc(NC(=O)C2CCC(CNS(=O)(=O)c3cccc4nsnc34)CC2)c(Cl)c1` (stereo not given), the survival is 47% (active).

As to `Cc1cc(C)c(NC(=O)CSc2nc3ccncc3[nH]2)c(C)c1`, the survival was 119%.

For `COC(=O)c1ccc(Cl)cc1NC(=O)N(Cc1ccc(C)o1)C1CCN(C(C)=O)CC1`, the survival was 95%.

Take `CCC1C=CCC2C(=O)N(CC(=O)NCCC3=CCCCC3)C(=O)C12` (stereo not given): the survival was 73%.

For `CCOc1ccc(C(=O)Nc2cc(-c3nc4cc(OC)ccc4o3)ccc2C)cc1[N+](=O)[O-]`, the survival is 62%.

Regarding `Cc1ccc(/C=C/c2nc3ccccc3[nH]2)cc1`, the survival is 67%.

With `COc1ccc(NC(=O)c2nnn(Cc3ccc(Br)cc3F)c2N)c(OC)c1`, the survival was 68%.

Turning to `CC1CCCCN1C(=O)CSc1nc2ccccc2c(=O)[nH]1` (stereo not given), the survival is 82%.

With `N=c1n(CCN2CCCCC2)c2ccccc2n1CC(O)c1ccc2c(c1)OCO2` (stereo not given), the survival is 83%.

`Cc1occc1C(=O)NN=C1c2ccccc2-c2ccccc21`: the survival was 69%.

`Cc1ccc(-c2noc(C3CC(=O)N(c4ccc5c(c4)OCCO5)C3)n2)cc1` (stereo not given): the survival is 46% (active).

With `COc1cccc(-c2cc(C(=O)Nc3cccnc3Cl)no2)c1`, the survival is 61%.

As to `Cc1ccc(-c2noc(CN(C(=O)COc3cc(C)cc(C)c3C)C(C)C)n2)cc1`, the survival is -3% (active).

Consider `O=C(NC1CCCC1)C(c1ccsc1)N(C(=O)Cc1cccs1)c1ccccc1` (stereo not given), for which the survival is 86%.

Turning to `c1ccc2c(c1)[nH]c1c(N3CCOCC3)ncnc12`, the survival is 68%.

`COC(=O)C(NC(=O)CC(C)C)(Nc1nc2c(s1)CCCC2)C(F)(F)F` (stereo not given): the survival was 120%.

Consider `COc1nc(-c2ccc(C)cc2)ccc1-c1noc(-c2ccccc2Br)n1`, for which the survival was 19% (active).

For `CCOc1ccc(CC(=O)Nc2c(C(=O)c3ccc(C)cc3)oc3ccccc23)cc1OCC`, the survival is 52%.

As to `CCOc1ccc(CCNC(=O)c2cnc3c(-c4ccc(F)cc4)c(C)nn3c2C)cc1OCC`, the survival was 134%.

As to `CCC1CN(C(=O)NCc2ccccc2)c2cc(C)ccc2O1` (stereo not given), the survival was 51%.

`CCCCC(CC)Cn1c(Oc2ccccc2)nc2c1c(=O)n(C)c(=O)n2C` (stereo not given): the survival was -15% (active).

With `C=CCc1ccc(OCc2ccc(C(=O)Nc3ccc(NC(C)=O)cc3)o2)c(OC)c1`, the survival was 121%.

In the case of `N#CC(C(=O)c1ccc(F)cc1)c1nc2ccccc2[nH]1` (stereo not given), the survival is 86%.

On to `Cn1nnnc1SCCCNCc1ccc(-c2ccc(Br)cc2)o1`, for which the survival was 32% (active).

As for `C=CCNC(=O)CSc1nc2cc(C)cc(C)c2cc1C#N`, the survival was 58%.

As for `COc1ccc(OC)c(CNC(=O)c2cnc(N(C)C)nc2)c1`, the survival was 71%.

For `COc1ccccc1N1CCN(C(=O)C2CCN(S(=O)(=O)c3cn(C)cn3)CC2)CC1`, the survival is 46% (active).

`CCOc1cc(S(=O)(=O)N(C)C2CCCCC2)c(OCC)cc1-n1cnnn1`: the survival is 99%.

In the case of `O=C(COc1ccccc1)N(Cc1cccnc1)c1nc2c(F)cccc2s1`, the survival is 84%.

For the compound `COc1ccc(CSc2nc3ccncc3n2CC(=O)Nc2cc(C)cc(C)c2)cc1`, the survival is 60% (active).

Turning to `CCn1c(=O)cc(SCC(=O)NCc2ccc(C)cc2)c2ccccc21`, the survival is 84%.

Regarding `COc1ccccc1-c1noc(-c2ccc(N3CCOCC3)c([N+](=O)[O-])c2)n1`, the survival is 100%.

Consider `Cc1cc(C)c(Cn2c(CCNC(=O)c3ccco3)nc3ccccc32)c(C)c1`, for which the survival was 59%.

As for `COc1cc(-c2cc3n(C)c(C)c(CCC(=O)NC4CCC(C)CC4)c(=O)n3n2)cc(OC)c1OC` (stereo not given), the survival was 101%.

For the compound `CCOC(=O)CNC(=O)CC(c1cc(OC)c(OC)c(OC)c1)N1Cc2ccccc2C1=O` (stereo not given), the survival is 47% (active).

Regarding `Cc1cc(C)c(S(=O)(=O)NCCc2sc3nc(-c4ccc(F)cc4)nn3c2C)c(C)c1`, the survival is 79%.

As to `CC1CCc2nc(NC(=O)COc3ccc(C(C)(C)C)cc3)sc2C1` (stereo not given), the survival was 80%.

As for `CCNC(=O)CCSc1nnc(-c2ccc(O)cc2)o1`, the survival is 95%.

With `CNC(=S)N(Cc1ccco1)Cc1cc2ccc(C)cc2[nH]c1=O`, the survival was 99%.

Take `COc1ccc(OCC(=O)Nc2ccc3c(c2)OCO3)cc1`: the survival was 76%.

With `C[N+](C)(C)CC(O)COc1ccccc1` (stereo not given), the survival was 82%.

For the compound `Cc1ccc(-c2nc(S(=O)(=O)c3ccc(C)cc3)c(SCC(=O)c3ccccc3)o2)cc1`, the survival was 52%.

Consider `O=C(CN1CCC(NC(=O)NC2CCCCC2)CC1)Nc1cccc(I)c1`, for which the survival is 100%.

In the case of `Cc1ccc(C)c(NC(=O)C2CCN(S(=O)(=O)c3c(C)noc3/C=C/c3cccs3)CC2)c1`, the survival is 63%.

For `Cc1ccc(S(=O)(=O)c2cn(CC(=O)Nc3ccc4c(c3)OCO4)c3ccccc3c2=O)cc1C`, the survival is 112%.

For `COc1ccccc1-c1cc(C(=O)Nc2ccccc2C(F)(F)F)no1`, the survival was 71%.

In the case of `Cc1c(NC(=O)c2cc(-c3ccc(F)cc3)on2)c(=O)n(-c2ccccc2)n1C`, the survival is 72%.

For the compound `CCOC(=O)c1ccc(NC(=O)C(Cc2ccccc2)NS(=O)(=O)c2ccc(Br)s2)cc1` (stereo not given), the survival is 90%.

For the compound `O=C(NC1CCCC1)c1ccc2c(c1)N(Cc1ccc(F)cc1)C(=O)c1ccccc1S2`, the survival was 81%.

Regarding `CCCn1c(N2CCN(C(=O)Nc3ccc(OC)cc3)CC2)nc2ccccc21`, the survival was 104%.

Take `O=C1CC(c2cccc(O)c2)c2c(nc(SCc3ccccc3F)[nH]c2=O)N1` (stereo not given): the survival is 106%.

Turning to `Cc1ccc(-n2c(SCC(=O)Nc3cccc(C)c3)nc3c(oc4ccccc43)c2=O)cc1`, the survival was 99%.

On to `CCOc1ccc2nc(N3CCCC(C(=O)Nc4ccccc4CC)C3)sc2c1` (stereo not given), for which the survival is 95%.

Turning to `COc1ccc2c(c1)c(=O)c(C(=O)c1ccc(F)cc1)cn2CC(=O)Nc1ccc2c(c1)OCCO2`, the survival was 65%.

(Values after PubChem BioAssay AID463173 (ICCB-Longwood Screening Facility, Harvard Medical School, 2010).)
